“And” between values parts separate entries of the source, which are not always exact repeats. Identical values can stand only once. Inconclusive results are not listed. A call without a number means that no potency is given here. The source holds several records for some structures; these can differ, active in one and inactive in another. The source made the active and inactive calls. Unless noted, calls follow the shape of the dose curve; as a rule, active = well fitted curve in the direction sought with a large enough effect in the repeat runs; inconclusive = weak or mixed curves; inactive = no such curve, though single readings can be large; an effect the other way counts as inactive or inconclusive.
Experiments:
[1] = qHTS assay to identify aromatase inhibitors - cell viability counter screen (AID 743084);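 also: cells stimulated with testosterone during compound exposure; nearly all actives have a fitted effect of over 55% in size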; also: potency is read from the fitted curve at half-maximal effect
[2] = molecular target: Aryl hydrocarbon receptor (Homo sapiens) (UniProt P35869); experiment: qHTS assay to identify small molecule that activate the aryl hydrocarbon receptor (AhR) signaling pathway (AID 743085); also: nearly all actives have a fitted effect of over 15% in size; also: potency is read from the fitted curve at half-maximal effect;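 as to activation: HG2L7.5c1 human HepG2 liver cells with stably integrated DRE-driven firefly reporter; series mostly up to about 70 µM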
Aryl hydrocarbon receptor (Homo sapiens), sequence (P35869 whole entry, looked up): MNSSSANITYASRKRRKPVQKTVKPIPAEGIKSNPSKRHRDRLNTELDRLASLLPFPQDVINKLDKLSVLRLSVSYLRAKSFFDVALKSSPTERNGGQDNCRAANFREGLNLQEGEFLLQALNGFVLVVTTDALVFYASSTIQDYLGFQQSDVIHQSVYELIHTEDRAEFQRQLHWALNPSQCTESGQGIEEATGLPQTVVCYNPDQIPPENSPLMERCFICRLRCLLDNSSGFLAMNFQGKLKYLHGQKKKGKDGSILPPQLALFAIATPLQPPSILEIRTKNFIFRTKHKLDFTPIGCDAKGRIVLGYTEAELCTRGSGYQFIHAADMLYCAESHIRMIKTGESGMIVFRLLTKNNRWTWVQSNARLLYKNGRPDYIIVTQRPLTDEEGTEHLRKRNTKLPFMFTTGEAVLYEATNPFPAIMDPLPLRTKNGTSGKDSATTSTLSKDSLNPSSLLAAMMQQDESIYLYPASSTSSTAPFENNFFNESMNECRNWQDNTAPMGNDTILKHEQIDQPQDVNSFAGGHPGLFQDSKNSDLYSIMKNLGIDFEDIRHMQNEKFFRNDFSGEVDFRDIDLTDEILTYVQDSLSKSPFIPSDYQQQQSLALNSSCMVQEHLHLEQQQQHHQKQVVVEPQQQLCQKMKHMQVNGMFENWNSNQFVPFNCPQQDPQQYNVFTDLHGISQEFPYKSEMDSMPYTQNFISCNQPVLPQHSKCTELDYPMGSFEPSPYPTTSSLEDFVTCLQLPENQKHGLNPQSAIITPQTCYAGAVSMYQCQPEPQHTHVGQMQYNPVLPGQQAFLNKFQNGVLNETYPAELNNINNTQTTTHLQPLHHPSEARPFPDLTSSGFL
Procedure, shortened: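 Luminescence read-out: ONE-Glo reagent, 30 min at room temperature, in HG2L7.5c1 HepG2 reporter cells treated 24 h at 37C. Viability was measured beforehand by CellTiter-Fluor fluorescence after 30 min at 37C.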

[3] = qHTS assay to identify small molecule that activate the aryl hydrocarbon receptor (AhR) signaling pathway - cell viability counter screen (AID 743086); also: nearly all actives have a fitted effect of over 45% in size; also: potency is read from the fitted curve at half-maximal effect
Procedure, shortened: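 HepG2-AhR-luc (HG2L7.5c1) cells, 4000/well, were preincubated 5 h at 37C, exposed to compound in qHTS format for 24 hr at 37C, then given CellTiter-Fluor for 30 min; viability was read as fluorescence in the reporter wells.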

[4] = qHTS assay to identify small molecule antagonists of the peroxisome proliferator-activated receptor gamma (PPARg) signaling pathway - cell viability counter screen (AID 743194); conditions: Potency: co-treated with 50 nM rosiglitazone unless noted; also: nearly all actives have a fitted effect of over 55% in size; also: potency is read from the fitted curve at half-maximal effect
Procedure, shortened: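 PPARg-UAS-bla HEK293H cells were plated, rested 5 h at 37 C, then treated with compounds plus rosiglitazone (50 nM final) for 17 h at 37 C; viability was then read by CellTiter-Glo luminescence after 30 min at room temperature.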

[5] = qHTS assay for small molecule agonists of the antioxidant response element (ARE) signaling pathway (AID 743202; active = well fitted activation curve with a large enough effect in the signal ratio in the repeat runs, not every such curve was filed as active; the % refers to the signal ratio; also: potency is read from the fitted curve at half-maximal effect)
Procedure, shortened: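 Compounds delivered in DMSO to ARE-bla HepG2 cells (2,000 cells/well, pre-incubated 5 h) and left 16 h at 37 C. LiveBLAzer B/G FRET substrate then added for 2 h at RT before fluorescence reading.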

[6] = qHTS assay for small molecule agonists of the antioxidant response element (ARE) signaling pathway - cell viability counter screen (AID 743203; calls by dose curve; also: nearly all actives have a fitted effect of over 55% in size; also: potency is read from the fitted curve at half-maximal effect)
Procedure, shortened: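 Following 16 hrs of compound treatment at 37C, HepG2 cells with an ARE-controlled beta-lactamase gene were lysed with CellTiter-Glo. Luminescence was read after 30 min at room temperature.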

[7] = qHTS assay for small molecule activators of the heat shock response signaling pathway - cell viability counter screen (AID 743209); also: nearly all actives have a fitted effect of over 50% in size; also: potency is read from the fitted curve at half-maximal effect
Procedure, shortened: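 Readout: CellTiter-Glo luminescence, 30 min at room temperature. System: HSE-bla HeLa cells, 1500/well, plated overnight. Treatment: compounds in DMSO, 5 h at 37 C.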

[8] = qHTS assay to identify small molecule agonists of the peroxisome proliferator-activated receptor delta (PPARd) signaling pathway - cell viability counter screen (AID 743211); also: nearly all actives have a fitted effect of over 55% in size; also: potency is read from the fitted curve at half-maximal effect
Procedure, shortened: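 Read-out: CellTiter-Glo luminescence, 30 min RT, measured in the same wells as the beta-lactamase reporter. Cells: GeneBLAzer PPAR delta UAS-bla HEK293H, 3000 cells/well, compound exposure 17 h at 37C.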

[9] = qHTS assay to identify small molecule antagonists of the peroxisome proliferator-activated receptor delta (PPARd) signaling pathway - cell viability counter screen (AID 743213); also: nearly all actives have a fitted effect of over 50% in size; also: potency is read from the fitted curve at half-maximal effect
Procedure, shortened: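 HEK293H cells with the PPARd UAS-bla reporter, co-treated 17 h at 37 C with compounds and L165041 (300 nM final), were lysed with CellTiter-Glo. Luminescence indicated viable cell content.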

[10] = molecular target: Bile acid receptor (Homo sapiens) (UniProt Q96RI1); experiment: qHTS assay to identify small molecule antagonists of the farnesoid-X-receptor (FXR) signaling pathway (AID 743217; active = well fitted inhibition curve with a large enough effect in the signal ratio in the repeat runs, not every such curve was filed as active; the % refers to the signal ratio)
Bile acid receptor (Homo sapiens), sequence (Q96RI1 whole entry, looked up): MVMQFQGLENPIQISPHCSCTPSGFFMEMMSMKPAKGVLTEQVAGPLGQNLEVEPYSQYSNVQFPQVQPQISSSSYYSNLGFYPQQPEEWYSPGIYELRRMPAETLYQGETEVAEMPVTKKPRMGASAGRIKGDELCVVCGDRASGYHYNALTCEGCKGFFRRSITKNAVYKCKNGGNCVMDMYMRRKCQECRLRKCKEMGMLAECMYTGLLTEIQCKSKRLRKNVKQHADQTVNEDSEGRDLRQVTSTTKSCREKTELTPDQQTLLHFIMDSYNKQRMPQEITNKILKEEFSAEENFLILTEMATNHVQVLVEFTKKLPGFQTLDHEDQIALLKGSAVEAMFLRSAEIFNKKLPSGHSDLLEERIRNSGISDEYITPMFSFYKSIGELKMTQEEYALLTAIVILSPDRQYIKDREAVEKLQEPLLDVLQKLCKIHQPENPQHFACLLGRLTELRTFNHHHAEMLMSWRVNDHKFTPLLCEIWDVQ
Procedure, shortened: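 GeneBLAzer FXR-UAS-bla HEK 293T, CDCA-stimulated (50 uM final). Compound treatment 16 h, 37 °C. Detection: beta-lactamase cleavage of B/G FRET substrate, fluorescence.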

[11] = qHTS assay to identify small molecule agonists of the farnesoid-X-receptor (FXR) signaling pathway - cell viability counter screen (AID 743218); also: nearly all actives have a fitted effect of over 45% in size; also: potency is read from the fitted curve at half-maximal effect
Procedure, shortened: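 Parallel cytotoxicity test: compound-treated (16 h, 37 C) HEK 293T FXR-bla reporter cells were lysed with CellTiter-Glo and luminescence recorded.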

[12] = qHTS assay to identify small molecule antagonists of the farnesoid-X-receptor (FXR) signaling pathway - cell viability counter screen (AID 743221; active = well fitted cell-killing curve with a large enough effect in the repeat runs, not every such curve was filed as active; also: nearly all actives have a fitted effect of over 50% in size; also: potency is read from the fitted curve at half-maximal effect)
Procedure, shortened: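 HEK 293T FXR-bla cells, 5 h pre-incubation; compound + CDCA 50 uM final, 16 h, 37 C; beta-lactamase FRET read first, then CellTiter-Glo luminescence, 30 min RT.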

[13] = molecular target: Peroxisome proliferator-activated receptor gamma (Homo sapiens) (UniProt P37231); experiment: qHTS assay to identify small molecule agonists of the peroxisome proliferator-activated receptor gamma (PPARg) signaling pathway (AID 743094; active = well fitted activation curve with a large enough effect in the signal ratio in the repeat runs, not every such curve was filed as active; the % refers to the signal ratio)
Peroxisome proliferator-activated receptor gamma (Homo sapiens), sequence (P37231 whole entry, looked up): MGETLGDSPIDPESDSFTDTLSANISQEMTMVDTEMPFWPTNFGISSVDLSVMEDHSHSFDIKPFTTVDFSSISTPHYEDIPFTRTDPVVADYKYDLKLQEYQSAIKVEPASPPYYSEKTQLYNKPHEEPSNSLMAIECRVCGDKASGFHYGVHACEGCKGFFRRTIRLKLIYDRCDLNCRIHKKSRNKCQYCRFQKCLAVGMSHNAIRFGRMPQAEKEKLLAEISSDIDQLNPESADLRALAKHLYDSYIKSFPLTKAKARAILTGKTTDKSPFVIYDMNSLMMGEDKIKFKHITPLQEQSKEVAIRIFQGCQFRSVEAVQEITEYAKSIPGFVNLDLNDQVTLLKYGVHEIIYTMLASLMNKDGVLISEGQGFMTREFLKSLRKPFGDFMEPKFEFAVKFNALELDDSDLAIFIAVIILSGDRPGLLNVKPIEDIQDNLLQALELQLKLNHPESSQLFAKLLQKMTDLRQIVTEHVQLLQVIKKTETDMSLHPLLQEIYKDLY
Procedure, shortened: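 Compounds dissolved in DMSO were added to PPARg UAS-bla HEK293H cells for 17 h at 37C, and reporter expression was quantified by fluorescence intensity after 1 h with LiveBLAzer B/G FRET substrate.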

[14] = molecular target: Peroxisome proliferator-activated receptor delta (Homo sapiens) (UniProt Q03181); experiment: qHTS assay to identify small molecule agonists of the peroxisome proliferator-activated receptor delta (PPARd) signaling pathway (AID 743212; calls by dose curve)
Peroxisome proliferator-activated receptor delta (Homo sapiens), sequence (Q03181 whole entry, looked up): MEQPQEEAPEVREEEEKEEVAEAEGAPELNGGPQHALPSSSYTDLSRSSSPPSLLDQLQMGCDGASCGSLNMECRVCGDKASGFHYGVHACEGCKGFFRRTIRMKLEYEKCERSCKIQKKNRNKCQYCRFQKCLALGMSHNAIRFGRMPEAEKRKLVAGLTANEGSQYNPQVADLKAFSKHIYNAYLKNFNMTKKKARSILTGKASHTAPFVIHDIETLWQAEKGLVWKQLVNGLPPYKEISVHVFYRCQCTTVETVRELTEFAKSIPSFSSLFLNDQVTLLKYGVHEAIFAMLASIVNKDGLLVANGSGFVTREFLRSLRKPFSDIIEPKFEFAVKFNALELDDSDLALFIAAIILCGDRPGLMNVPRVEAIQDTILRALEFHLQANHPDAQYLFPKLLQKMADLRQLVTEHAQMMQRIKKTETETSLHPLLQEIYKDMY
Procedure, shortened: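 A PPARd-bla HEK293H line with beta-lactamase under an Upstream Activator Sequence is treated with compounds at 37 C. Substrate loading for 2 h at room temperature precedes the fluorescence measurement.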

[15] = molecular target: Bile acid receptor (Homo sapiens) (UniProt Q96RI1); experiment: qHTS assay to identify small molecule agonists of the farnesoid-X-receptor (FXR) signaling pathway (AID 743220; active = well fitted activation curve with a large enough effect in the signal ratio in the repeat runs, not every such curve was filed as active; the % refers to the signal ratio)
Procedure, shortened: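 Beta-lactamase reporter under UAS control in GeneBLAzer FXR HEK 293T cells (5000/well) measured with LiveBLAzer FRET substrate after 2 h at room temperature. Compound exposure lasted 16 h at 37C.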

[16] = molecular target: Vitamin D3 receptor (Homo sapiens) (UniProt P11473); experiment: qHTS assay to identify small molecule agonists of the vitamin D receptor (VDR) signaling pathway (AID 743222; calls by dose curve)
Vitamin D3 receptor (Homo sapiens), sequence (P11473 whole entry, looked up): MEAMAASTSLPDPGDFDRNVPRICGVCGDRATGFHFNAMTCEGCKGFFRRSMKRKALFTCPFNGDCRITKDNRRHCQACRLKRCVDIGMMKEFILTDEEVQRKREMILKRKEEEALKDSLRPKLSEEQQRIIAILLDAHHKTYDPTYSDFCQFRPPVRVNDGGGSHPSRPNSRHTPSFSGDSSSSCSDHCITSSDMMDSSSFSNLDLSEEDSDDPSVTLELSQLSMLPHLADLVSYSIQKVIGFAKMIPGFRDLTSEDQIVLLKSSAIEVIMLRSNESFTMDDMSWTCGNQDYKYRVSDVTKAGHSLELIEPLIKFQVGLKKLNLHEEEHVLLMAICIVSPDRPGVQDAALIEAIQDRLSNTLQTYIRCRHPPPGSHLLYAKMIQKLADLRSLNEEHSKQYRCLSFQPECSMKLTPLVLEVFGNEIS
Procedure, shortened: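 In VDR-bla cells, compound-induced beta-lactamase expression is quantified by FRET substrate fluorescence. Treatment lasts 16 h at 37C; substrate develops 2 h at room temperature.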

[17] = molecular target: Vitamin D3 receptor (Homo sapiens) (UniProt P11473); experiment: qHTS assay to identify small molecule antagonists of the vitamin D receptor (VDR) signaling pathway (AID 743223; active = well fitted inhibition curve with a large enough effect in the signal ratio in the repeat runs, not every such curve was filed as active; the % refers to the signal ratio)
Procedure, shortened: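 Beta-lactamase reporter read-out: FRET substrate fluorescence after 2 h at room temperature, following 16 h exposure of VDR-bla cells to test compound plus 3 nM (final) 1alpha,25-dihydroxyvitamin D3 agonist at 37C.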

[18] = qHTS assay for small molecule activators of the heat shock response signaling pathway (AID 743210; active = well fitted activation curve with a large enough effect in the signal ratio in the repeat runs, with a control signal flat, not every such curve was filed as active; the % refers to the signal ratio;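 also: HeLa cells with beta-lactamase reporter driven by heat shock elements; series mostly up to about 63 µM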)
Procedure, shortened: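 Reporter gene assay: HeLa cells stably bearing an HSE-bla construct, compound treatment 5 h at 37 C, LiveBLAzer substrate 2.5 h at RT, fluorescence intensity.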

[19] = molecular target: Peroxisome proliferator-activated receptor delta (Homo sapiens) (UniProt Q03181); experiment: qHTS assay to identify small molecule antagonists of the peroxisome proliferator-activated receptor delta (PPARd) signaling pathway (AID 743215; active = well fitted inhibition curve with a large enough effect in the signal ratio in the repeat runs, not every such curve was filed as active; the % refers to the signal ratio;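 also: cells stimulated with agonist L165041 at 300 nM final during compound exposure; series mostly up to about 62 µM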)
Procedure, shortened: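 HEK293H UAS-bla, PPARd; agonist L165041 300 nM final with cpd in DMSO; 37 C 17 h; FRET substrate, RT 2 h; fluorescence intensity.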

[20] = molecular target: Peroxisome proliferator-activated receptor gamma (Homo sapiens) (UniProt P37231); experiment: qHTS assay to identify small molecule antagonists of the peroxisome proliferator-activated receptor gamma (PPARg) signaling pathway (AID 743191; calls by dose curve; also: series mostly up to about 63 µM; nearly all actives have a fitted effect of over 30% in size)
Procedure, shortened: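 GeneBLAzer PPARg UAS-bla HEK293H cells carrying a UAS-driven beta-lactamase reporter were plated at 3000 cells/well, preincubated 5 h at 37C, then given compound for 17 h at 37C; LiveBLAzer B/G FRET substrate was read after 1 h at room temperature.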

SMILES | Potency [1] | Potency [2] | Potency [3] | Potency [4] | Potency [5] | Potency [6] | Potency [7] | Potency [8] | Potency [9] | Potency [10] | Potency [11] | Potency [12] | Potency [13] | Potency [14] | Potency [15] | Potency [16] | Potency [17] | Potency [18] | Potency [19] | Potency [20]
C=Cc1cccc(CCl)c1 | inactive | inactive | inactive | inactive | 55.9 µM (active) | inactive | inactive | inactive | inactive | inactive | inactive | inactive | – | – | – | – | – | – | – | –
COC(=O)/C=C(\C)OP(=O)(OC)OC | inactive | inactive | inactive | – | – | inactive | inactive | inactive | inactive | – | inactive | inactive | inactive | inactive | inactive | inactive | inactive | – | – | –
CC(=O)[O-].CC(=O)[O-].O.O.[Zn+2] | inactive | inactive | inactive | inactive | inactive | inactive | inactive | inactive | inactive | – | inactive | inactive | – | – | – | – | – | – | – | –
CCOC(=O)Cc1ccccc1 | inactive | inactive | inactive | inactive | inactive | inactive | inactive | inactive | – | inactive | inactive | inactive | – | inactive | – | inactive | inactive | inactive | inactive | –
O=C(O)[C@H](O)[C@@H](O)C(=O)O | inactive | inactive | inactive | inactive | inactive | inactive | inactive | inactive | inactive | inactive | inactive | inactive | – | – | inactive | – | – | – | – | –
Cc1cc2c3c(c1)C(c1ccccc1)=N[C@@H](NC(=O)c1ccncc1)C(=O)N3CC2 | inactive | inactive | inactive | inactive | inactive | inactive | inactive | – | inactive | inactive | inactive | inactive | – | inactive | – | inactive | – | – | inactive | –
CCOP(=O)(OCC)Oc1cc(C)nc(C(C)C)n1 | inactive | inactive | inactive | inactive | – | inactive | inactive | inactive | – | inactive | inactive | inactive | – | inactive | inactive | – | – | – | inactive | –
[Cl-].[Cl-].[Sn+2] | inactive | inactive | inactive | inactive | – | inactive | inactive | – | inactive | – | inactive | inactive | – | – | – | – | – | inactive | – | –
CN(C)CCc1c[nH]c2ccccc12 | inactive | inactive | inactive | inactive | inactive | inactive | – | inactive | inactive | – | inactive | inactive | – | – | – | – | inactive | – | – | –
[Cl-].[Cl-].[Cl-].[Yb+3] | inactive | inactive | inactive | inactive | inactive | inactive | inactive | inactive | inactive | – | inactive | inactive | – | – | – | – | – | inactive | – | –
CCCCCCCCCCCCCCn1cc[n+](C)c1 | 8.65 µM (active) and 38.1 µM (active) | inactive | 34.4 µM (active) | 9.79 µM [setting not given] (active) and inactive | – | 24.4 µM (active) and 30.3 µM (active) and inactive | 19.5 µM (active) and 21.6 µM (active) and inactive | 24.6 µM (active) and 21.6 µM (active) and inactive | – | – | 21.9 µM (active) and inactive | 24.6 µM (active) and 54.4 µM (active) and inactive | – | – | inactive | – | inactive | – | inactive | –
Nc1ccccc1-c1ccccc1 | inactive | inactive | inactive | inactive | – | inactive | inactive | – | – | – | – | inactive | – | – | – | inactive | – | – | inactive | –
CC(C)c1c(CN(C)C(C)Cc2ccccc2)n(C)n(-c2ccccc2)c1=O (configuration not stated) | inactive | inactive | inactive | – | – | inactive | inactive | inactive | 13.3 µM (active) | – | – | inactive | – | – | inactive | inactive | – | inactive | – | –
Clc1cc(Cl)c(-c2cc(Cl)c(Cl)cc2Cl)cc1Cl | inactive | inactive | – | inactive | inactive | inactive | inactive | – | – | inactive | inactive | inactive | inactive | inactive | inactive | inactive | inactive | – | – | –
Cc1cnc2c(C(=O)O)c(Cl)ccc2c1 | inactive | inactive | – | inactive | inactive | inactive | inactive | inactive | inactive | inactive | inactive | inactive | inactive | – | inactive | – | – | inactive | – | inactive
O=C(N[C@H]1N=C(c2ccccc2F)c2cccc3c2N(CC3)C1=O)c1cc2ccccc2[nH]1 | inactive | 5.31 µM (active) | – | inactive | – | inactive | inactive | inactive | – | – | inactive | inactive | inactive | inactive | – | inactive | inactive | – | inactive | –
ClC1(Cl)C2(Cl)C3(Cl)C4(Cl)C(Cl)(Cl)C5(Cl)C3(Cl)C1(Cl)C5(Cl)C24Cl (configuration not stated) | inactive | inactive | – | inactive | – | inactive | inactive | inactive | inactive | – | – | inactive | inactive | inactive | – | inactive | inactive | inactive | inactive | –
CNC(=O)Oc1cc(C)cc(C(C)C)c1 | inactive | inactive | – | inactive | – | inactive | inactive | – | inactive | – | inactive | inactive | – | inactive | – | inactive | inactive | inactive | inactive | –

Source: PubChem BioAssay (Tox21)
